In PubChem BioAssay (NCI):
About 83,000 compounds went through this panel and 20% of them were active in at least one assay; those are over-represented in the sample as a whole.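 The test compound was applied at a single concentration to cells in 96-well plates for 48 hours, and percent growth was recorded.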 Activity calls are given as the source filed them. How the source made its calls: active means growth percent below 10; inactive means the rest.

What was measured:
Test in all cases: NCI-60 one-dose screen, 48 h (100 = growth as untreated, 0 = no growth, -100 = all killed)
Conditions in all cases: 10 µM
HCT-15 colon = tested on: HCT-15 colon
HT29 colon = tested on: HT29 colon
SNB-75 CNS = tested on: SNB-75 CNS
SNB-19 CNS = tested on: SNB-19 CNS
U251 CNS = tested on: U251 CNS
PC-3 prostate = tested on: PC-3 prostate
SK-MEL-5 melanoma = tested on: SK-MEL-5 melanoma
UACC-62 melanoma = tested on: UACC-62 melanoma
LOX IMVI melanoma = tested on: LOX IMVI melanoma
SK-MEL-28 melanoma = tested on: SK-MEL-28 melanoma
SK-MEL-2 melanoma = tested on: SK-MEL-2 melanoma
SN12C renal = tested on: SN12C renal
UO-31 renal = tested on: UO-31 renal
TK-10 renal = tested on: TK-10 renal
ACHN renal = tested on: ACHN renal
CAKI-1 renal = tested on: CAKI-1 renal
A498 renal = tested on: A498 renal
CCRF-CEM leukemia = tested on: CCRF-CEM leukemia
MOLT-4 leukemia = tested on: MOLT-4 leukemia
EKVX NSCLC = tested on: EKVX NSCLC

Measured: growth

Nc1ccc(Sc2ccc3c4c2cccc4c(=O)n2c4ccccc4nc32)cc1
active: UO-31 renal 9.28% | CAKI-1 renal 5.9% | MOLT-4 leukemia -6.87%
inactive: HCT-15 colon 40.5% | HT29 colon 66.7% | SNB-75 CNS 43.7% | SNB-19 CNS 46.3% | U251 CNS 39.9% | PC-3 prostate 50.4% | SK-MEL-5 melanoma 39.4% | UACC-62 melanoma 31.9% | LOX IMVI melanoma 29.2% | SK-MEL-28 melanoma 73.7% | SK-MEL-2 melanoma 84.1% | SN12C renal 19.2% | TK-10 renal 78.6% | ACHN renal 22.1% | A498 renal 58.8% | CCRF-CEM leukemia 44.9%

Nc1ccc(C2=CC(c3ccc(Cl)cc3)N3C=CSC3=N2)cc1 (configuration not stated)
active: HCT-15 colon -57.7% | HT29 colon -42.9% | SNB-75 CNS -15.6% | SNB-19 CNS -65.2% | U251 CNS -83.5% | PC-3 prostate -28.1% | SK-MEL-5 melanoma -97.6% | UACC-62 melanoma -67.1% | LOX IMVI melanoma -83.3% | SK-MEL-28 melanoma -89.7% | SK-MEL-2 melanoma -49.9% | SN12C renal -45.2% | UO-31 renal -96% | TK-10 renal -30.1% | ACHN renal -100% | CAKI-1 renal -19.5% | A498 renal -93.5% | CCRF-CEM leukemia -22.1% | MOLT-4 leukemia -11%

O=C/C=C/c1ccc([N+](=O)[O-])cc1Cl
inactive: HCT-15 colon 98% | HT29 colon 97.4% | SNB-75 CNS 101% | SNB-19 CNS 105% | U251 CNS 100% | PC-3 prostate 86.6% | SK-MEL-5 melanoma 100% | UACC-62 melanoma 96.5% | LOX IMVI melanoma 47.8% | SK-MEL-28 melanoma 102% | SK-MEL-2 melanoma 94.2% | SN12C renal 97.5% | UO-31 renal 74.5% | TK-10 renal 139% | ACHN renal 115% | CAKI-1 renal 107% | A498 renal 117% | CCRF-CEM leukemia 42.6% | MOLT-4 leukemia 86.6%

CS(=O)(=O)Nc1ccc([N+](=O)[O-])cc1Oc1ccccc1
inactive: HCT-15 colon 104% | HT29 colon 99.9% | SNB-75 CNS 110% | SNB-19 CNS 104% | U251 CNS 90.4% | PC-3 prostate 95.4% | SK-MEL-5 melanoma 84.2% | UACC-62 melanoma 89.8% | LOX IMVI melanoma 88.2% | SK-MEL-28 melanoma 118% | SK-MEL-2 melanoma 125% | EKVX NSCLC 87.6% | UO-31 renal 81.5% | TK-10 renal 117% | CAKI-1 renal 78.7% | A498 renal 92% | CCRF-CEM leukemia 85.5% | MOLT-4 leukemia 84.8%

C#C[C@]1(O)CC[C@H]2[C@@H]3CC[C@H]4CC(F)(F)CC[C@]4(C)[C@H]3CC[C@@]21C
inactive: HCT-15 colon 94.6% | HT29 colon 64.1% | SNB-75 CNS 70.5% | SNB-19 CNS 80.3% | U251 CNS 73.3% | PC-3 prostate 70.7% | SK-MEL-5 melanoma 94.3% | UACC-62 melanoma 78.8% | LOX IMVI melanoma 89.1% | SK-MEL-28 melanoma 74.4% | SK-MEL-2 melanoma 115% | SN12C renal 87.4% | UO-31 renal 102% | TK-10 renal 97.7% | ACHN renal 89.3% | CAKI-1 renal 84.6% | A498 renal 41.1% | CCRF-CEM leukemia 74.7% | MOLT-4 leukemia 95.7%

C[C@@H]1C(=O)N(C[C@H](Cc2ccccc2)NC(=O)OCc2ccccc2)[C@]1(Cc1ccccc1)C(=O)OCc1ccccc1
inactive: HCT-15 colon 39.3% | HT29 colon 43.7% | SNB-75 CNS 52.5% | SNB-19 CNS 56.7% | U251 CNS 35.2% | PC-3 prostate 10.4% | SK-MEL-5 melanoma 13.2% | UACC-62 melanoma 40.7% | LOX IMVI melanoma 36.5% | SK-MEL-28 melanoma 66.9% | SK-MEL-2 melanoma 42.9% | EKVX NSCLC 34% | UO-31 renal 16.4% | ACHN renal 32.2% | CAKI-1 renal 32.2% | A498 renal 37.7% | CCRF-CEM leukemia 52.6%
active: MOLT-4 leukemia -0.259%

Cc1nnc2c3nnc(-c4ccc(Cl)cc4)n3c3ccccc3n12
inactive: HCT-15 colon 97.4% | HT29 colon 103% | SNB-75 CNS 89.1% | SNB-19 CNS 106% | U251 CNS 100% | PC-3 prostate 91.8% | SK-MEL-5 melanoma 99.7% | UACC-62 melanoma 97.7% | LOX IMVI melanoma 97.2% | SK-MEL-28 melanoma 104% | SK-MEL-2 melanoma 99.9% | SN12C renal 97.7% | UO-31 renal 72.4% | TK-10 renal 92% | ACHN renal 101% | CAKI-1 renal 93.2% | A498 renal 94.3% | CCRF-CEM leukemia 90.3% | MOLT-4 leukemia 89.9%

C#CCn1c(-c2cccc(OCCCCl)c2)nc2c1c(=O)n(C)c(=O)n2C
inactive: HCT-15 colon 86.9% | HT29 colon 102% | SNB-75 CNS 89% | SNB-19 CNS 97% | U251 CNS 90.7% | PC-3 prostate 26% | SK-MEL-5 melanoma 61.4% | UACC-62 melanoma 46.2% | LOX IMVI melanoma 93.8% | SK-MEL-28 melanoma 95.7% | SK-MEL-2 melanoma 81% | SN12C renal 84.5% | UO-31 renal 50.5% | TK-10 renal 101% | ACHN renal 76.6% | CAKI-1 renal 69.2% | A498 renal 83.6% | CCRF-CEM leukemia 13%
active: MOLT-4 leukemia 2.33%

COc1ccc(-c2nc(-c3ccccc3)c(-c3ccccc3)[nH]2)cc1OC1CCCC1
inactive: HCT-15 colon 19.8% | HT29 colon 35.5% | SNB-75 CNS 70.5% | SNB-19 CNS 66.4% | U251 CNS 39.1% | PC-3 prostate 50.1% | SK-MEL-5 melanoma 67.7% | UACC-62 melanoma 57% | LOX IMVI melanoma 24.3% | SK-MEL-28 melanoma 79.4% | SK-MEL-2 melanoma 66.2% | SN12C renal 62.5% | UO-31 renal 67.4% | TK-10 renal 88.4% | ACHN renal 54.4% | CAKI-1 renal 71% | CCRF-CEM leukemia 50.7% | MOLT-4 leukemia 40.8%
active: A498 renal -9.35%

CCCCCCCCCCCC(=O)NCCCN(C)C
inactive: HCT-15 colon 93.8% | HT29 colon 65.5% | SNB-75 CNS 75.2% | SNB-19 CNS 102% | U251 CNS 75% | PC-3 prostate 75.5% | SK-MEL-5 melanoma 105% | UACC-62 melanoma 101% | LOX IMVI melanoma 69% | SK-MEL-28 melanoma 91.9% | SK-MEL-2 melanoma 92.2% | SN12C renal 86.6% | UO-31 renal 85% | TK-10 renal 96% | ACHN renal 99.9% | CAKI-1 renal 83.4% | A498 renal 72.2% | CCRF-CEM leukemia 65% | MOLT-4 leukemia 88.9%

COc1ccc2nc(-c3ccccc3)cc(C(C)=O)c2c1
inactive: HCT-15 colon 94.9% | HT29 colon 93.6% | SNB-75 CNS 79.7% | SNB-19 CNS 101% | U251 CNS 99.1% | PC-3 prostate 84.4% | SK-MEL-5 melanoma 98.5% | UACC-62 melanoma 91.1% | LOX IMVI melanoma 92.2% | SK-MEL-28 melanoma 108% | SK-MEL-2 melanoma 96.6% | SN12C renal 94.9% | UO-31 renal 73.8% | TK-10 renal 89.7% | ACHN renal 97.7% | CAKI-1 renal 87.9% | A498 renal 74.8% | CCRF-CEM leukemia 91.2% | MOLT-4 leukemia 73.1%

COc1ccc(-c2nsc3c2NC(=O)CC3c2cccc(Cl)c2)cc1 (configuration not stated)
inactive: HCT-15 colon 27.7% | SNB-19 CNS 54.3% | U251 CNS 35% | PC-3 prostate 15.7% | SK-MEL-5 melanoma 23% | UACC-62 melanoma 41.6% | LOX IMVI melanoma 43.7% | SK-MEL-28 melanoma 49.8% | SN12C renal 47.8% | UO-31 renal 36.8% | TK-10 renal 34.9% | ACHN renal 49.9% | CAKI-1 renal 18.4% | A498 renal 17.8% | CCRF-CEM leukemia 13.8% | MOLT-4 leukemia 18.2%
active: HT29 colon 2.95% | SNB-75 CNS -0.284% | SK-MEL-2 melanoma -14.4%

CC1=CC2OC34COC3CC(OC(=O)C(F)(F)F)C4(C)C2(C)CC1 (configuration not stated)
inactive: HCT-15 colon 97.4% | HT29 colon 104% | SNB-75 CNS 86% | SNB-19 CNS 94.5% | U251 CNS 101% | PC-3 prostate 100% | SK-MEL-5 melanoma 97.4% | UACC-62 melanoma 101% | LOX IMVI melanoma 97.1% | SK-MEL-28 melanoma 101% | SK-MEL-2 melanoma 104% | SN12C renal 98.4% | UO-31 renal 99.5% | TK-10 renal 101% | ACHN renal 98.4% | CAKI-1 renal 102% | A498 renal 79.6% | CCRF-CEM leukemia 101% | MOLT-4 leukemia 113%

C=C[C@]1(C)C=C2C(=O)[C@@]3(O)OC(=O)[C@@]4(CCCC(C)(C)[C@H]34)[C@@]2(O)CC1
active: HCT-15 colon -30.5% | HT29 colon -2.72% | SNB-75 CNS -78.8% | U251 CNS -94% | PC-3 prostate -74.7% | SK-MEL-5 melanoma -99.1% | UACC-62 melanoma -87.2% | LOX IMVI melanoma -96.7% | SK-MEL-28 melanoma -98.8% | SK-MEL-2 melanoma -66.5% | SN12C renal -66.5% | UO-31 renal -99.4% | TK-10 renal -95.5% | ACHN renal -100% | CAKI-1 renal -90.6% | A498 renal -94.6% | CCRF-CEM leukemia -31.5% | MOLT-4 leukemia -13.6%
inactive: SNB-19 CNS 26.5%

Cc1ccc([P+](Cc2ccccc2)(c2ccccc2)c2ccccc2)cc1
active: HT29 colon 3.42% | SNB-75 CNS 6.53% | PC-3 prostate 2.37% | SK-MEL-5 melanoma -43% | UACC-62 melanoma 1.54% | SK-MEL-2 melanoma -29.1% | MOLT-4 leukemia 6.83%
inactive: HCT-15 colon 87.4% | SNB-19 CNS 24.7% | U251 CNS 10.1% | LOX IMVI melanoma 16.8% | SK-MEL-28 melanoma 24.4% | SN12C renal 19.3% | UO-31 renal 68.7% | TK-10 renal 12.3% | ACHN renal 60.6% | CAKI-1 renal 76.7% | A498 renal 23% | CCRF-CEM leukemia 13.6%

COc1ccc2nc(C)cc(Nc3ccc(Cl)cc3)c2c1
inactive: HCT-15 colon 99.1% | HT29 colon 116% | SNB-75 CNS 102% | SNB-19 CNS 104% | U251 CNS 97.1% | PC-3 prostate 100% | SK-MEL-5 melanoma 93.7% | UACC-62 melanoma 99% | LOX IMVI melanoma 105% | SK-MEL-28 melanoma 105% | SK-MEL-2 melanoma 104% | SN12C renal 97.4% | UO-31 renal 91.1% | TK-10 renal 109% | ACHN renal 105% | CAKI-1 renal 101% | A498 renal 103% | CCRF-CEM leukemia 94.5% | MOLT-4 leukemia 110%
